Screening results: PubChem, National Center for Advancing Translational Sciences (NCATS)
B2AR arrestin: qHTS assay of beta-arrestin-biased ligands of beta2-adrenergic receptor; Potency, µM (highest dose often 46.1 µM), inactives show at the highest dose activation, actives largely listed as activators; hit rate 0.02% among 330,000; beta-arrestin recruitment to beta2AR, cell-based reporter; Beta-2 adrenergic receptor (Homo sapiens), P07550;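 note: potency is the fitted concentration of half-maximal effect; 0% = DMSO controls and full agonism = EC100 isoproterenol or metaproterenol; nearly all actives have a fitted effect of over 65% in size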
Target sequence (P07550 whole entry, looked up): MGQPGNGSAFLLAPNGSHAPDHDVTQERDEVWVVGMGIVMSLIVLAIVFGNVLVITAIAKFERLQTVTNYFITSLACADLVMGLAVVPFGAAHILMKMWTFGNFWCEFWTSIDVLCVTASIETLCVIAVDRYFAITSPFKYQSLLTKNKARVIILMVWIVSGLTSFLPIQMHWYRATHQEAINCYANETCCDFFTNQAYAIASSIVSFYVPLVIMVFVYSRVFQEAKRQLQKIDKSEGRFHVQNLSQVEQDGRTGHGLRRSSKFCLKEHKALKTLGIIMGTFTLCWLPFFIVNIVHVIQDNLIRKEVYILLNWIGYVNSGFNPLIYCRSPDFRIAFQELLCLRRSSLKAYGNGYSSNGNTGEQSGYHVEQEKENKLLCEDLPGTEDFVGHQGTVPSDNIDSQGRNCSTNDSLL
uPA surface inh: qHTS for Inhibitors of Cell Surface uPA Generation; Potency, µM (doses to about 38.3 µM), inactives show at the highest dose activity change, negative = inhibition, usual class: inhibitors; hit rate 0.31% among 330,000; cell surface uPA generation assay, qHTS; active = well fitted inhibition curve with a large enough effect; inconclusive = small, poorly fitted or top-dose-only effect; inactive = no such curve, though single readings can be large or run the other way; tested in mouse RAW 264.7 cells; note: potency is the fitted concentration of half-maximal effect; % is set by controls: 0 for no effect and ±100 for the full control effect; nearly all actives have a fitted effect of over 55% in size
Mito fusion act: qHTS Assay for Small Molecule Inhibitors of Mitochondrial Division or Activators of Mitochondrial Fusion; S. cerevisiae fusion-defective mutant growth rescue, CellTiterGlo 48 h; Potency, µM (series often up to 46.1 µM), inactives show at the highest dose growth rescue (activation), usual class: activators; hit rate 0.23% among 320,000; AID 485298, 2010; note: potency is the fitted concentration of half-maximal effect; % of control where 0% means no effect; nearly all actives have a fitted effect of over 45% in size
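Yeast fusion mutant, YPEG (non-fermentable carbon), compound, 48 h at 37C non-permissive; CellTiterGlo added, 10 min RT, luminescence read. Rescued growth = division inhibition.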
Giardia kill: Small Molecules that selectively kill Giardia lamblia: qHTS; Giardia lamblia trophozoite viability; activity change, % at 7.66 µM, hits read low; hit rate 0.15% among 340,000; AID 540267, 2011; in the data active = activity change below about -80%; inconclusive = between about -30% and that limit;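 note: parasites exposed to compound for two days anaerobically before the ATP read; % is set by controls: 0 for no effect and ±100 for the full control effect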
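Killing of trophozoites was scored by loss of ATP luminescence after a 48 hrs anaerobic exposure to compounds at 37 deg C, using 100 cells per well.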
p53 reactivator: qHTS assay for re-activators of p53 using a Luc reporter; H1299 p53-A138V BP100-luciferase reporter, luminescence, 24 h; Potency, µM (highest dose often 92.2 µM), without a hit: top-dose activity change, positive = activation, usual class: activators; hit rate 0.063% among 320,000; note: potency is the fitted concentration of half-maximal effect; % of control where 0% means no effect; nearly all actives have a fitted effect of over 45% in size
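p53-null H1299 cells stably carrying temperature-sensitive p53-A138V and a BP100-luciferase reporter were pinned with compounds (4-point, 1:5 series) and held 24 hrs at 37 deg C. Luminescence was read 10 min after detection reagent.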
ClpP mod: qHTS Assay for Activators of ClpP | purified B. subtilis ClpP, FRET peptide cleavage, 20 min | ATP-dependent Clp protease proteolytic subunit (Bacillus subtilis (strain 168)), P80244 | hit rate 1.9% among 340,000 | Potency, µM (doses to about 57.5 µM), for the others: at the highest dose activity change, negative = active; active = well fitted falling curve with a large enough effect; inconclusive = small, poorly fitted or top-dose-only effect; inactive = no such curve, though single readings can be large or run the other way; note: potency is the fitted concentration of half-maximal effect; the source files actives as falling curves though it sought activators and does not explain the sign; nearly all actives have a fitted effect of over 65% in size
Target sequence (P80244 whole entry, looked up): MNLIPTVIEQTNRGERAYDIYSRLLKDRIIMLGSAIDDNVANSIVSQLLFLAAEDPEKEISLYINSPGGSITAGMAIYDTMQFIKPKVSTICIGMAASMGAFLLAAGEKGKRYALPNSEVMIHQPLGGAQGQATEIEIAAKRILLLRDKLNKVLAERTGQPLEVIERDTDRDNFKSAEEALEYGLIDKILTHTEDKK
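Purified B. subtilis ClpP, 10 microg/mL final in Tris/HCl pH8 with KCl, BSA, glycerol and Tween-20, cleaved an Abz/nitrotyrosine-quenched decapeptide. Fluorescence (ex 320, em 430) was read at 0 and 20 min at room temperature. Delta was normalized to 5.8 microM ADEP and DMSO/no-enzyme controls.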
Numbers without * were called inactive; ? = inconclusive; . = no result shown; ! = not active in a repeat. Hits are enriched below; roughly 2.1% of the tested compounds scored in any of these assays. Unless noted, calls come from the whole dose curve; as a rule, active = well fitted curve in the direction sought with a large enough effect; inconclusive = small, poorly fitted or top-dose-only effect, or another doubt; inactive = no such curve, though single readings can be large; an effect the other way counts as inactive or inconclusive.

SMILES	B2AR arrestin	uPA surface inh	Mito fusion act	Giardia kill	p53 reactivator	ClpP mod
CCOC(=O)c1cc2c(=O)n3cccc(C)c3nc2n(Cc2ccco2)c1=NC(=O)c1cccnc1	0%	-4%	-5%	6	-1%	14µM*
N#Cc1nc(COc2ccccc2)oc1N1CCN(Cc2ccccc2)CC1	0%	1%	15%	10	-8%	0%
CSc1ccc(/C=C(/NC(=O)c2ccco2)C(=O)N2CCCCC2)cc1	0%	1%	8%	6	-4%	1%
COc1ccc(-c2nc(-c3ccccn3)no2)cc1	0%	1.4µM*	-18%	-81*	-11%	-3%
CN1C(=O)C2(c3ccccc31)N(c1cccc(C(F)(F)F)c1)C(=O)CS2(=O)=O (configuration not stated)	.	.	.	.	.	-3%
N#Cc1c(NC(=O)c2ccc([N+](=O)[O-])o2)sc2c1CCC2	0%	?	-68%	-94*	?	1%
COCOc1cc(O)c(C(=O)/C=C/c2ccccc2)c(OCOC)c1	.	10µM*	.	1	.	4%
Cc1cc(C)nc(NC(=O)c2cc(-c3ccc(C)s3)nc3ccccc23)c1	-2%	2%	24%	-7	-4%	16µM*
COc1cc2[nH]c(=O)n(CCCCCC(=O)NCCCN3CCCC3=O)c(=O)c2cc1OC	0%	.	-6%	-5	5%	28µM*
CCOC(=O)N1CCN(/[N+]([O-])=N/Oc2ccc([N+](=O)[O-])cc2[N+](=O)[O-])CC1	.	.	-7%	-12	.	.
Cc1ccc(NC(=O)C2CCCN(c3nnc(-n4c(C)ccc4C)s3)C2)c(C)c1 (configuration not stated)	.	.	.	.	.	1%
COc1ccc(C(=O)Nn2cnc3scc(-c4cccs4)c3c2=O)c(O)c1	0%	1%	13%	-6	?	32µM*
CCCOC(=O)c1c(-c2ccccc2)c(-c2ccccc2)nn(C)c1=O	.	.	.	.	.	0%
COC(=O)c1ccc(-n2nnc(-c3nc(-c4ccc5c(c4)OCO5)no3)c2C)cc1	.	.	.	.	.	-1%
CSc1cccc(Nc2cc(C(=O)NCCCN(Cc3ccccc3)C(C)C)c3ccccc3n2)c1	.	.	.	.	.	35µM*
CN(C)c1ccc(/C=C(\C#N)c2ccccc2)cc1	0%	0.89µM*	-3%	-10	?	2%
Cc1cc2nn(-c3cccc4ccccc34)nc2cc1NC(=O)c1cccs1	-1%	9%	10%	21	2%	14µM*
Cc1ccccc1OCC(=O)N/N=C/c1ccc([N+](=O)[O-])o1	0%	?	10%	-93*	-7%	-2%
COCCCNC(=O)c1nn(-c2ccc(C)cc2)nc1CO	.	.	.	.	.	14µM*
Cc1cc(S(=O)(=O)Nc2cc3c(cc2N2CCOCC2)n(C)c(=O)c(=O)n3C)ccc1F	.	.	.	.	.	-23%
CCCC/C=C1\CCc2c([nH]c3ccccc23)C1=O	1%	-3%	-2%	19	2%	.
Cc1ccc(Cl)cc1-n1c(=O)c2sc3ccccc3c2n(CC(=O)NC2CCCCC2)c1=O	.	.	.	.	.	4%
CN(c1ccccc1)S(=O)(=O)c1cccc(NC(=O)c2ccc(=O)[nH]c2)c1	-2%	-3%	-10%	10	-6%	-1%
C=CC[n+]1c(-c2ccc(C)cc2)csc1Nc1ccc(NC(C)=O)cc1	0%	7.1µM*	2%	8	-9%	-2%
CC(C)CNC(=S)NC(=O)c1csc([N+](=O)[O-])c1	-1%	0%	-8%	-87*	10%	.
SMILES	B2AR arrestin	uPA surface inh	Mito fusion act	Giardia kill	p53 reactivator	ClpP mod
CC(C)Oc1ccc(C(=O)Nc2ccc(-c3nc4ccccc4s3)cc2)cc1	.	.	.	.	.	-20%
Cc1ccc(-c2nc(C#N)c(NCc3cccc4c3OCO4)o2)cc1	0%	3%	17%	-4	27%	32µM*
Cc1ccc(NC(=O)c2cn3c4c(ccc(Cl)c4c2=O)OC(C)C3)c(C)c1 (configuration not stated)	.	.	.	.	.	-4%
Cc1nn(C)c(C(=O)NNC(=S)NCC(C)C)c1Cl	-2%	4%	-12%	-9	-2%	8.9µM*
O=C(N/N=C/c1ccc([N+](=O)[O-])s1)C(O)c1ccccc1 (configuration not stated)	-2%	10µM*	?	?	?	0%
CCCCN1CCc2c([nH]c3ccccc23)C1=O	0%	1%	6%	-10	22%	20µM*
NC(=O)c1ccsc1NC(=O)c1ccc([N+](=O)[O-])o1	-1%	7.1µM*	.	-95*	-16%	-1%
CC(C)CCNC(=O)CSCc1cnn(-c2ccccc2)c1-n1cccc1	.	.	.	.	.	-3%
CC1CCn2c(nc3cc(C(=O)NCc4ccccc4)ccc32)C1 (configuration not stated)	.	.	.	.	.	-3%
CCc1nc(-c2cc3ccc(C)cc3[nH]c2=O)no1	0%	-3%	?	1	16%	14µM*
CC1=Nc2cc(C(=O)NCCc3ccc(Cl)cc3)ccc2Sc2ccc(C)cc21	.	.	.	.	.	-2%
Cc1ccc(S(=O)(=O)N2CCOCC2)cc1NC(=O)COc1ccc2c(C)cc(=O)oc2c1	0%	6%	0%	3	-13%	32µM*
O=C(NCC(c1cccnc1)N1CCN(Cc2ccccc2)CC1)C(=O)Nc1ccc(Cl)cc1 (configuration not stated)	.	.	.	.	.	0%
CN1CCN(c2ccc(NC(=O)c3ccc(-c4ccc(Br)cc4)o3)cc2)CC1	0%	-1%	-2%	6	-8%	.
Cc1cc(C)nc(N/C(=N\S(=O)(=O)Cc2ccccc2)Nc2ccccc2Br)n1	3%	-5%	22µM*	-10	1%	-1%
Cc1oc2ccc(O)c(CN3CCCC3)c2c1C(=O)Nc1ccc(C(C)C)cc1	.	.	.	.	.	0%
CSc1nc2ccccc2c(=O)n1C1CCCCC1	0%	5%	?	0	6%	.
Cc1cc(C)nc(Nc2ccccc2Br)n1	-1%	1%	-2%	13	3%	-4%
Cc1ccccc1OC(=O)c1cc(-c2ccc3c(c2)OCCO3)on1	.	.	.	.	.	32µM*
OCc1cn(-c2ccccc2)nc1-c1ccc(-c2nn(-c3ccccc3)cc2CO)cc1	0%	8%	0%	-3	2%	28µM*
Cc1ccc(S(=O)(=O)Nc2c(C)n(C)n(-c3ccccc3)c2=O)cc1C(=O)OC(C)C(=O)c1ccccc1 (configuration not stated)	.	5µM*	.	6	.	1%
